Experimental data as given in PubChem BioAssay (NCI).
The panel holds about 83,000 compounds, 20% with a hit somewhere; the sample as a whole holds those more often.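 96-well plates, one dose, 48 hours. Percent growth reported; active if below 10.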 Values without a mark were called inactive. Calls of active or inactive are those of the source.

Legend:
Assay in all cases: NCI-60 one-dose screen, 48 h (100 = growth as untreated, 0 = no growth, -100 = all killed)
Details in all cases: 10 µM unless noted
[1] = system: SR leukemia
[2] = system: RPMI-8226 leukemia
[3] = system: OVCAR-8 ovarian
[4] = system: OVCAR-5 ovarian
[5] = system: OVCAR-4 ovarian
[6] = system: SK-OV-3 ovarian
[7] = system: IGROV1 ovarian
[8] = system: OVCAR-3 ovarian
[9] = system: HS 578T breast
[10] = system: NCI/ADR-RES ovarian
[11] = system: T-47D breast
[12] = system: BT-549 breast
[13] = system: MDA-MB-435 melanoma
[14] = system: SW-620 colon
[15] = system: MCF7 breast
[16] = system: HCT-116 colon
[17] = system: HCC-2998 colon
[18] = system: KM12 colon

| SMILES | growth [1] | growth [2] | growth [3] | growth [4] | growth [5] | growth [6] | growth [7] | growth [8] | growth [9] | growth [10] | growth [11] | growth [12] | growth [13] | growth [14] | growth [15] | growth [16] | growth [17] | growth [18] |
| --- | --- | --- | --- | --- | --- | --- | --- | --- | --- | --- | --- | --- | --- | --- | --- | --- | --- | --- |
| O=S(=O)(NCCNc1cc(-c2cn(-c3ccccc3)nc2-c2cccc(O)c2)ccn1)c1cccc(F)c1 | 18.9% | 22.9% | 34.2% | 54.8% | 39.4% | 50.3% | 43.5% | 50.8% | 37.6% | 33.1% | 11.6% | 48% | 43.5% | 19.1% | 21.4% | 23.2% | -15.6% (active) | – |
| c1ccc(CN2C(c3ccccc3)=Nc3ccccc3C2c2c[nH]c3ccccc23)cc1 (centres undefined) | -17.8% (active) | 4.99% (active) | 44.4% | 60.7% | 27.1% | 71.6% | 19.3% | 57.6% | 52.3% | 30.2% | 27.8% | 96.3% | 39.2% | 27.1% | 23.5% | 14.3% | 41.8% | – |
| C[C@H]1[C@@H]2[C@H]3CC[C@@H]4[C@@]5(C)Cc6c([nH]c7ccccc67)C(C)(C)[C@@H]5CC[C@@]4(C)[C@]3(C)CC[C@]23CO[C@]1(C)[C@@H](C(=O)/C=C/c1ccccn1)C3 | 55.6% | 62.5% | 63.3% | 108% | 83.7% | 112% | 106% | 96.2% | 87.7% | 100% | 65% | 87.1% | 83.8% | 95.9% | 69.2% | 46.4% | 103% | – |
| CN1CCN(c2ccc3nc(-c4[nH]ncc4Nc4ncnc5[nH]ccc45)[nH]c3c2)CC1 | -6.78% (active) | 101% | 7.18% (active) | 6.49% (active) | -10.9% (active) | 12.6% | 0.386% (active) | -0.64% (active) | 15.8% | 80.4% | -3.09% (active) | -41.9% (active) | 0.107% (active) | 3.78% (active) | 3.28% (active) | 2.16% (active) | -23.2% (active) | – |
| C=C(C)[C@@H]1CC[C@]2(C)[C@H](CC[C@@H]3[C@H]4[C@H]5OC[C@@]4(CCC5(C)C)CC[C@]32C)[C@@]1(C)CCCN | -0.922% (active) | 1.46% (active) | 57.8% | 50.6% | 70.2% | 104% | 54.3% | 76.6% | 109% | 73.8% | 23% | 93.8% | 49.2% | -45.1% (active) | 0.266% (active) | 4.71% (active) | -68.4% (active) | 23.9% |
| COc1cc2c3c(c4c5ccccc5[nH]c4c2c(OC)c1OC)C(=O)N(O)C3=O | 14.3% | 31.6% | 36.8% | 112% | 56.6% | 48.8% | 9.03% (active) | 49.5% | 67.4% | 43.8% | 19.5% | 46.2% | 56.1% | 49% | 20.4% | 16.8% | 55.3% | 53.7% |
| O=C1c2ccccc2NC(c2cn(-c3ccccc3)nc2-c2cccnc2)N1Cc1ccccc1 (centres undefined) | 78.8% | 76.5% | 98.3% | 91.5% | 92.2% | 117% | 76.5% | 102% | 96.2% | 97.3% | 75% | 105% | 108% | 105% | 89.3% | 95.5% | 97.2% | 91.5% |
| Clc1ccc2c(NCCNc3nc(-c4ccccc4)cc(-c4ccccc4)n3)ccnc2c1 | -19.4% (active) | -34.4% (active) | -70.6% (active) | -79.7% (active) | -66.4% (active) | 83.6% | -83.1% (active) | -85.6% (active) | -17.2% (active) | -41.8% (active) | -59.7% (active) | 75.1% | -82.6% (active) | -53.7% (active) | -68.7% (active) | -69.9% (active) | -28.7% (active) | 5.29% (active) |
| Cc1cc2nc3c4cc(O)ccc4n(CCN(C)C)c3nc2cc1C | 8.05% (active) | -11.2% (active) | -18.6% (active) | -11.6% (active) | 4.91% (active) | -2.47% (active) | -26.4% (active) | 3.66% (active) | 14.1% | -40.2% (active) | 4.84% (active) | 15.8% | 3.8% (active) | 3.53% (active) | -10.1% (active) | -0.74% (active) | -22.5% (active) | – |
| O=C1c2cc3c(cc2-c2c1c1ccc(F)cc1c(=O)n2CCCN1CCOCC1)OCO3 | 4.41% (active) | 46.1% | 47% | 78.9% | 78.5% | 20.1% | 77.5% | 85.7% | 100% | 36.6% | 28.4% | 47.5% | 65.6% | 48.8% | 13.5% | 45.2% | 77.8% | 69.8% |
| COc1cccc(-c2nn(-c3ccccc3)cc2-c2ccnc(NCCNS(=O)(=O)c3ccc(Cl)cc3)c2)c1 | -5.49% (active) | 9% (active) | 31.1% | 56.2% | 35.9% | 44.9% | 39.3% | 40.6% | 54.3% | 27.9% | 3.58% (active) | 41.9% | 21.8% | 48.1% | 11% | 20.6% | 19.5% | – |
| C=C(C)[C@@H]1CC[C@]2(C)CC[C@]3(C)[C@H](CC[C@@H]4[C@@]5(C)CCCNC(C)(C)[C@@H]5CC[C@]43C)[C@@H]12 | 1.2% (active) | 30.1% | 84.1% | 107% | 94.5% | 113% | 94% | 76.2% | 101% | 97.3% | 76% | 101% | 84.6% | 2.47% (active) | 33.3% | 5.39% (active) | 66% | 66.8% |
| COC(=O)[C@]12CC[C@@H](C)[C@H](C)[C@@H]1C1=CC(=O)[C@@H]3[C@@]4(C)C[C@@H](O)[C@H](O)[C@@]5(C)COC(=C45)C[C@@]3(C)[C@]1(C)CC2 | 7.5% (active) | 51.2% | 61.4% | 95.9% | 63% | 83.9% | 47.6% | 48.3% | 49.7% | 20.8% | 51.2% | 53.9% | -11.3% (active) | 33.3% | 28.5% | 53.2% | 69.2% | – |
| O=C1CN(c2ccccc2)C(=O)C1C(=O)Nc1ccc(Cl)c(Cl)c1 (centres undefined) | 1.54% [100 µM] (active) | 34.9% [100 µM] | -9.87% [100 µM] (active) | 36.3% [100 µM] | 0.243% [100 µM] (active) | 20.3% [100 µM] | 20.9% [100 µM] | 39.3% [100 µM] | 32.8% [100 µM] | 21.6% [100 µM] | 12.7% [100 µM] | 23.4% [100 µM] | 7.79% [100 µM] (active) | 20.1% [100 µM] | 15.7% [100 µM] | -19.4% [100 µM] (active) | 2.18% [100 µM] (active) | – |
| Cc1cc2nc3c4cc(Cl)ccc4n(CCN(C)C)c3nc2cc1C | 5.12% (active) | -11.5% (active) | 19.1% | 21.8% | 27.1% | 31.1% | 4.29% (active) | 32.9% | 45.5% | 13.6% | 30.5% | 53.6% | 1.97% (active) | -21.9% (active) | -37.9% (active) | -12.7% (active) | -23.7% (active) | – |
| CC1(C)C=CC[C@]2(C)[C@H]3CC[C@@H]4[C@H]5[C@H](C(=O)/C=C/c6cccnc6)CC[C@]5(CO)CC[C@@]4(C)[C@]3(C)CC[C@@H]12 | -26.9% (active) | -18.5% (active) | -11.7% (active) | -74.3% (active) | -14.5% (active) | -46.6% (active) | -54.5% (active) | -94.6% (active) | -42.9% (active) | -32.2% (active) | -74.5% (active) | -81% (active) | -57.1% (active) | -59% (active) | -21.8% (active) | -88.6% (active) | -66.8% (active) | -80.7% (active) |
